A selection: hits, their analogues and other compounds. The true share with any hit is near 4.5%.
NTMT1 inh: NTMT1 methyltransferase inhibition. Potency, µM (top dose mostly 114 µM), actives largely listed as inhibitors. Q9BV86. NTMT1 MTase-Glo SAH luminescence, purified enzyme. 59,000 compounds, 2.5% hits; further: nearly all actives have a fitted effect of over 65% in size
Target sequence (Q9BV86 whole entry, looked up): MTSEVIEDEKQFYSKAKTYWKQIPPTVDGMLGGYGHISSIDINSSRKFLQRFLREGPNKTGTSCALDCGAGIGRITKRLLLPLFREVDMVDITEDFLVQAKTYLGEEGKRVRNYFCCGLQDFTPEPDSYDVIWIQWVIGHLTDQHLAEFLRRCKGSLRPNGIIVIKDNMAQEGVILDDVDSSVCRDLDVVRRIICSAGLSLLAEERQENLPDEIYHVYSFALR
SKOV3 invasion: inhibitors of ovarian cancer cell adhesion and invasion in omental model; SKOV3ip1-GFP adhesion/invasion on 3D omental model, fluorescence; Potency, µM (top dose mostly 45.8 µM), hits mostly inhibitors; 46,000 compounds, 0.1% hits; further: nearly all actives have a fitted effect of over 65% in size
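Adhesion/invasion was scored as fixed GFP-labeled SKOV3ip1 cell counts (488/509 nm), normalized to DMSO and tomatine controls. Cancer cells in serum-free medium, with four compound doses (0.36-46 umol/L), sat 2 hr at RT then 16 hr at 37 C on a 48 hr fibroblast/mesothelial/ECM culture.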
HTT-AS act: activates huntingtin-antisense promoter activity | HEK293 HTT-AS promoter firefly luciferase reporter, 24 h; response scale: percent change from vehicle, -100% = no light | Potency, µM (titrated, usually from 57.5 µM), actives largely listed as activators | 48,000 compounds, 0.24% hits | AID 1508624; further: nearly all actives have a fitted effect of over 55% in size
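Luminescence was read after Dual-Glo reagent and a 10 min room-temperature incubation. Values were normalized to vehicle (0% activity) and zero RLU (-100% activity). Reporter HEK293 cells had been exposed to compounds (up to 57.5 uM final) for 24 h.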
GPR32 ag: activates human resolvin D1 receptor GPR32; O75388; CHO-K1 GPR32 beta-arrestin PathHunter luminescence, 90 min; zero percent set by DMSO-only wells; activation, % at 76.9 µM; 48,000 compounds, 2.5% hits; AID 1346428;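 active means activation of at least 60% and not above a set upper limit, about 1 call in 100 departs from these limits; inconclusive means activation of 40% to 60%, or above that upper limit; inactive means activation under 40%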
Target sequence (O75388 whole entry, looked up): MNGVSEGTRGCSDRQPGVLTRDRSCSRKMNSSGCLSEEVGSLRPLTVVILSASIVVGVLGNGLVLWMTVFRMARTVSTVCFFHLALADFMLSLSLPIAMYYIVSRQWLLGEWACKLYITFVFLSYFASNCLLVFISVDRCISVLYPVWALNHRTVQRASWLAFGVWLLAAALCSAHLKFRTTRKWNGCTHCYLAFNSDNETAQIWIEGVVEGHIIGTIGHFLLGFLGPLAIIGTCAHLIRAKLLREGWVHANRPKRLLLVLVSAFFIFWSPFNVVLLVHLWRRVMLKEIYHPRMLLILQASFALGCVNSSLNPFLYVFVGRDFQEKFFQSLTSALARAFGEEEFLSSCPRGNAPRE
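Luminescent readout of beta-Gal complementation quantifies ligand-induced beta-arrestin association with GPR32 in CHO-K1 cells; 90 min compound incubation at 37 °C, detection 1 h at room temperature.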
HTT promoter inh: inhibitors of huntingtin promoter activity | HEK293 HTT promoter firefly luciferase reporter, 24 h | Potency, µM (titrated, usually from 57.5 µM), usual class: inhibitors | 48,000 compounds, 0.93% hits | AID 1508623; further: nearly all actives have a fitted effect of over 50% in size
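HEK293 cells carrying firefly luciferase reporters were seeded at 2,500 per well in Opti-MEM and cultured for 24 h. They were then treated with compounds at up to 57.5 uM final for 24 h at 37 degrees C before Dual-Glo luminescence readout.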
Each line names hits and unclear results; the compound was inactive in the other large screens; ! = repeats disagree. Unless noted, the call rests on the fitted dose curve; in most records, active means well fitted curve in the direction sought with a large enough effect; inconclusive means small, poorly fitted or top-dose-only effect, or another doubt; inactive means no such curve, though single readings can be large; an effect the other way counts as inactive or inconclusive.

COc1ccc(-c2n[nH]c3c2C(c2ccc(Cl)cc2Cl)NC3=O)cc1 (stereo not given)	GPR32 ag 87, HTT promoter inh inconclusive
C[C@H]1COC2=C1C(=O)C(=O)c1c2ccc2c1CCCC2(C)C	NTMT1 inh inconclusive (no result: GPR32 ag)
Cc1ccc(C)c(N2CCN(S(=O)(=O)c3c(C)nc4sccn4c3=O)CC2)c1	none
CC(C)(C)C(=O)Nc1c(C(=O)N2CCN(c3ccc(F)cc3)CC2)oc2ccccc12	NTMT1 inh inconclusive, HTT promoter inh inconclusive
COc1ccc(NS(=O)(=O)c2ccc3[nH]c4c(c3c2)CCCC4)cc1Cl	GPR32 ag 89.6
Cc1cccc(N2CCN(c3ncnc4onc(C)c34)CC2C)c1 (stereo not given)	GPR32 ag inconclusive, HTT promoter inh 13µM
C[C@H](Cc1ccc(O)c(O)c1)[C@@H](C)Cc1ccc(O)c(O)c1	NTMT1 inh 7.9µM, HTT promoter inh inconclusive
CC(C)c1ccccc1NC(=O)CSc1nnc(COc2ccccc2)o1	none
O=C(Nc1cccc(Br)c1)Nc1nc2c(s1)CCCCCC2	GPR32 ag 113
Cc1ccc(NC(=O)c2cnc3cc(C)ccn3c2=O)c(C)c1	HTT-AS act 3.5µM
CN1CCN(C2CCC(n3cc(-c4ccc(Oc5ccccc5)cc4)c4c(N)ncnc43)CC2)CC1 (stereo not given)	NTMT1 inh 28µM! (no result: SKOV3 invasion, HTT-AS act, GPR32 ag, HTT promoter inh)
COCCn1c(SCC(=O)Nc2ccc(F)c(Cl)c2)nc2c(oc3ccccc32)c1=O	NTMT1 inh 79µM
COc1ccc(C[C@@H](C)[C@@H](C)Cc2ccc(OC)c(OC)c2)cc1OC	HTT promoter inh inconclusive (no result: GPR32 ag)
COc1ccc(C(=O)Nc2cc3cc(Cl)ccc3oc2=O)cc1OC	none
Cc1ccc(Cl)cc1NS(=O)(=O)c1ccc2c(c1)NC(=O)CCS2	GPR32 ag 94
N#Cc1cccc(NC(=O)C2CCN(c3nc(-c4ccc(Cl)cc4)no3)CC2)c1	HTT promoter inh inconclusive
Cc1ccc(N(CC2=NCCN2)c2cccc(O)c2)cc1	NTMT1 inh 89µM!
CCOC(=O)c1c(-c2ccccc2)csc1NC(=O)c1cc(-c2cccc(Cl)c2)on1	none
COc1ccc(C(=O)/C=C/c2cn(CC(O)CN3CCCCCC3)c3ccccc23)cc1OC (stereo not given)	NTMT1 inh 45µM, GPR32 ag inconclusive
COc1cccc(-c2nc(Cn3c(=O)cc(C)c4c(C)nn(-c5ccccc5)c43)c(C)o2)c1OC	none
O=C(/C=C/c1cn(CC(O)CN2CCCCCC2)c2ccccc12)c1ccccc1 (stereo not given)	NTMT1 inh inconclusive
CCc1ccc(NC(=O)Cn2nnc(-c3ccccc3N)n2)cc1	GPR32 ag 62
CC(C)(O)C(=O)N1CCN(c2ccc(C(F)(F)F)c(C3=C(c4c[nH]c5ccccc45)C(=O)NC3=O)c2)CC1	NTMT1 inh 11.2µM (no result: SKOV3 invasion, HTT-AS act, GPR32 ag, HTT promoter inh)
CCOCc1cc(CN2CCN(c3cccc(C(F)(F)F)c3)CC2)c(O)c2ncccc12	HTT promoter inh inconclusive
Cn1nc(-c2ccc(OCC(=O)Nc3cccc(C(F)(F)F)c3)cc2)c2ccccc2c1=O	GPR32 ag 84.7, HTT promoter inh inconclusive
COc1ccc(NS(=O)(=O)c2ccc3c(c2)CCCN3C(=O)C2CCC2)cc1OC	GPR32 ag inconclusive, HTT promoter inh 1.78µM
CCOC(=O)c1ccc(N2C(=O)c3n[nH]c(-c4cccs4)c3C2c2ccc(C(C)C)cc2)cc1 (stereo not given)	HTT promoter inh 25µM
CN1CCN(C(=O)c2cccc(-c3ccc(CNc4ccc(N5CCN(C(=O)OC(C)(C)C)CC5)cc4)o3)c2)CC1	none (no result: SKOV3 invasion, HTT-AS act, GPR32 ag, HTT promoter inh)
COc1ccc(NS(=O)(=O)c2cc(Br)cc3c2N(C(=O)C2CC2)CC3)cc1OC	NTMT1 inh inconclusive, HTT promoter inh 5.62µM
C[Se]CCC(N)C(=O)O (stereo not given)	NTMT1 inh 16µM!, SKOV3 invasion inconclusive (no result: GPR32 ag)
Cc1cc2oc(C(=O)Nc3sc4c(c3C(=O)NCC3CCCO3)CCC4)cc(=O)c2cc1C (stereo not given)	none
CCOc1ccc(S(=O)(=O)N(C(=O)c2ccncc2)c2ccc3oc(C)c(C(=O)OC)c3c2)cc1	HTT promoter inh 2µM
Cc1nc(Nc2ccc(Cl)cc2)cc(-c2ccccc2)n1	HTT-AS act inconclusive, GPR32 ag 67
CCN1CCN(CCCNC(=O)c2cc3c(=O)n(C)c4ccccc4c3s2)CC1	NTMT1 inh inconclusive
Cc1ccc(C(=O)C(C)CN2CCCCC2)cc1 (stereo not given)	none (no result: SKOV3 invasion)
Cc1ccc(Nc2nnc(Cc3ccncc3)c3ccccc23)cc1Br	none (no result: SKOV3 invasion, HTT-AS act, GPR32 ag, HTT promoter inh)
O=S(=O)(Nc1ccc(O)c(Sc2nc3ccccc3s2)c1)c1cc(Cl)ccc1Cl	HTT promoter inh inconclusive
COc1cccc(C(=O)Nc2ccc(-n3nncc3-c3ccccc3)cc2)c1OC	NTMT1 inh 56µM
O=C(Nc1ccc(Cl)c(C(F)(F)F)c1)C1CCN(S(=O)(=O)c2cccc3nonc23)CC1	GPR32 ag 79, HTT promoter inh inconclusive
Cc1ccc(CNC(=O)c2ccc3nc(SCc4ccc(F)cc4)[nH]c3c2)cc1	NTMT1 inh inconclusive, HTT promoter inh 22µM
COc1ccc(OCC(=O)Nc2ccc3c(c2)N(C)C(=O)c2ccccc2S3)cc1	none
CCCCCCCC(=O)[O-].CCCCCCCC(=O)[O-].[Zn+2]	NTMT1 inh 20µM (no result: SKOV3 invasion)
COc1ccc(N2CCN(CCCNC(=O)c3c(C)nn(-c4ccc(F)cc4)c3-n3cccc3)CC2)cc1	GPR32 ag 63, HTT promoter inh inconclusive
O=C(/C=C/c1cn(CC(O)CN2CCCCCC2)c2ccccc12)c1ccc(Br)cc1 (stereo not given)	NTMT1 inh inconclusive, GPR32 ag 88
C/C(=C\C=C\C(C)C1CCC2(C)C3CCC4C(C)(C)C(=O)CCC45CC35CCC12C)C(=O)O (stereo not given)	none (no result: SKOV3 invasion, HTT-AS act, GPR32 ag, HTT promoter inh)
CCCN1CCN(CCCNC(=O)Cn2nc(C)n3c(cc4c(OC)cccc43)c2=O)CC1	none
Cc1ccc(C(=O)Nc2cc3cc(Cl)ccc3oc2=O)cc1	GPR32 ag 62
COc1cccc(CNC(=O)C2CCCN(S(=O)(=O)N(C)c3ccc(F)cc3)C2)c1OC (stereo not given)	HTT promoter inh 25µM
COc1ccc(OCC(=O)Nc2ccccc2C(=O)OCc2cc(=O)n3nc(C)sc3n2)cc1	none
CCC1CN(C(=O)N2CCC(C(=O)N3CCN(c4cccc(C)c4C)CC3)CC2)c2ccccc2O1 (stereo not given)	HTT promoter inh 20µM
CCc1ccc(N(C)S(=O)(=O)c2ccc3[nH]cc(C(=O)NCC4CCCO4)c(=O)c3c2)cc1 (stereo not given)	GPR32 ag 110, HTT promoter inh inconclusive

Screens from PubChem.
